# Screening results deposited in PubChem by Corson Lab, School of Medicine, Indiana University.
# Only a selection was taken, and hits are over-represented in it overall.
# FECH block: human FECH heme synthesis enzyme inhibition; AID 1671448; calls only at 10 µM (by protocol); purified FECH, Ni-mesoporphyrin absorbance 550 nm; 3.3% of 20,000 active;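 active = enzyme reaction rate more than 3 SD below the solvent-only control wells on the same plate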;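 note: lower slope than DMSO wells means FECH inhibition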
# Target sequence (P22830 whole entry, looked up): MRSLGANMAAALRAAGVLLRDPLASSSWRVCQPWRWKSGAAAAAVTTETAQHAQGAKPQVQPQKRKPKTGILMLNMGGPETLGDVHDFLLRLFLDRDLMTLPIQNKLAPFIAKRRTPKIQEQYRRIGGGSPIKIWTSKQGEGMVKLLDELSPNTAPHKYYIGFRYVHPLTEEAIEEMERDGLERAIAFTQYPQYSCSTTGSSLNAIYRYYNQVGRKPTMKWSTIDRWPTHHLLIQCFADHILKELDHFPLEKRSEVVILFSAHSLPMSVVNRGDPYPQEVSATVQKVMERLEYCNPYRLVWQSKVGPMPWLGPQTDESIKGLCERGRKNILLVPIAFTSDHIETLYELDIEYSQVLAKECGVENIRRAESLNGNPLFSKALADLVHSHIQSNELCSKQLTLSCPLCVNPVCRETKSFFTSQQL
# Starred values were filed as active, the others as inactive; i = inactive; + = active, no number.
SMILES,FECH block
CCCS(=O)(=O)N1CCN(c2nc(C)cc(Nc3ccc(OC)cc3)n2)CC1,i
CCOc1ccccc1N(Cc1nc2nc(C)cc(=O)n2[nH]1)C(=O)c1ccccc1F,i
Cc1ccc(S(=O)(=O)Nc2cnc(N3CC=C(c4ccccc4C)CC3)c(C(=O)O)c2)cc1,+
CCCC(C)CN1CCC(n2cc(CN(C)C)nn2)CC1 (stereo not drawn),+
Cc1ccc(NC(=O)COc2ccccc2)cc1OCc1cc(=O)n2cccc(C)c2n1,+
CC(=O)Nc1ccc(-c2nc(-c3ccc4c(c3)Sc3ccccc3C(=O)N4C)no2)cc1,i
CC(C)CNC(=O)c1[nH]cnc1C(=O)NC1CCCCNC1=O (stereo not drawn),i
COc1ccc(S(=O)(=O)NCCn2c(-c3ccccc3)nc3cccnc32)cc1OC,+
CC(c1cccnc1)N(C)C(=O)c1ccc(Cn2ccnc2)o1 (stereo not drawn),i
O=C(CN1CCCN(Cc2ccccc2)S1(=O)=O)NCc1ccc(Cl)cc1,i
Cc1ccc(-n2ncc3c(-n4nc(C)cc4NC(=O)c4ccc(C(F)(F)F)cc4)ncnc32)c(C)c1,i
Cc1cccc(NC(=O)CN2CCCN(Cc3ccc(Cl)cc3)S2(=O)=O)c1,i
COCc1nc(CNC2CSCCSC2)no1,i
COc1cccc(NC(=O)Nc2c(C)nc3nc(C)[nH]n3c2=O)c1,i
COc1ccc(S(=O)(=O)[C@H]2CS(=O)(=O)C[C@@H]2NCCc2ccc(S(N)(=O)=O)cc2)cc1,i
Cc1nc(C(=O)N(Cc2cncs2)C2CC2)cs1,i
COc1cccc(SCC(=O)Nc2cnc3n2CCCC3)c1,i
CCc1ccc(-n2c(CN3CCN(C(=O)Nc4ccc5c(c4)CCC5)CC3)nc3cccnc32)cc1,i
CCn1ccnc1-c1c(-c2ccccc2)ncn1CCN1CCCCC1CO (stereo not drawn),i
CN(CCNC(=O)C1CCCN1c1nnc(N2CCCC2=O)s1)C1CCCCC1 (stereo not drawn),i
Cc1cccc(OCC(=O)Nc2ccc(C)c(OCc3cc(=O)n4cccc(C)c4n3)c2)c1,+
Cc1cnc(NCc2ccc(C(=O)N(C)C)o2)nc1N(C)C,i
FC(F)(F)CCc1ccnc(NCc2noc(C3CCCC3)n2)n1,i
COc1nc(C)cc(C)c1CNC(=O)CN1CCCN(C)CC1,i
CCc1cc(Sc2ccccc2NC(=O)Cc2ccc(OC)cc2)n2nc(C)nc2n1,+
SMILES,FECH block
CCC(=O)Nc1ccccc1Sc1c(C)c(C)nc2nc(-c3ccccc3)nn12,+
COCCNC(=O)C1(C)Cn2c(cc3ccsc32)C(=O)N1Cc1cccc(Cl)c1 (stereo not drawn),i
NS(=O)(=O)c1ccc(CCNC(=O)CCn2cnc3c([nH]c4ccccc43)c2=O)cc1,+
CC(c1ccccn1)N(C)Cc1cccn1-c1ncccn1 (stereo not drawn),i
O=C1CN(Cc2ccc(F)cc2Cl)S(=O)(=O)c2ccccc2N1Cc1ccccc1F,i
CN(Cc1nc2ccccc2n1C)C(=O)c1cnc(-c2cccnc2)nc1,i
Cc1cccc(NS(=O)(=O)c2ccc(N)c(S(N)(=O)=O)c2)c1,i
CCOC(=O)c1cc2n(n1)CC(C)(C(=O)NCCC(C)C)N(c1ccc(Cl)cc1)C2=O (stereo not drawn),i
CN(C)CC(=O)Nc1ccc(C(=O)Nc2cnc3n2CCCC3)cc1,i
CCOc1ccccc1CN(CC)C(=O)c1ccc2nccn2c1,i
Cc1ccc(C2=CC(c3ccccc3Cl)n3nc(NC(=O)CCc4ccccc4)nc3N2)cc1 (stereo not drawn),i
Cc1oc(-c2cccc(C(F)(F)F)c2)nc1CN1CCN(C)C(C)C1 (stereo not drawn),i
Cc1ccc(NCc2cc(=O)n3[nH]c(NCc4ccccc4)nc3n2)cc1Cl,i
Cc1ccc(-n2c(CN3CCN(S(=O)(=O)c4cc(F)cc(F)c4)CC3)nc3cccnc32)cc1,+
Cc1oc(-c2ccccc2)nc1CSc1nc(-c2ccncc2)cc(=O)[nH]1,i
Cc1cc(N(C)C)nc(Nc2ccc(NC(=O)c3ccc(-c4ccccc4)cc3)cc2)n1,i
Cc1cccc(-c2noc(CN(C)C(=O)c3scc4c3OCCO4)n2)c1,i
CCn1nc(C)c(C(=O)NCc2ccc3c(c2)n(C)c(=O)n3C)c1C,i
Cc1ccc(C2=CC(c3c(F)cccc3Cl)n3nc(NC(=O)CC(C)C)nc3N2)cc1 (stereo not drawn),i
O=C(NC1CCCCC1)c1nc[nH]c1C(=O)NCc1cccc(C(F)(F)F)c1,+
CCOC(=O)c1[nH]c2ccccc2c1CN1CCN(c2ncc(F)cn2)CC1,+
O=C(CN1CCCN(Cc2ccc(Cl)cc2)S1(=O)=O)Nc1ccc(F)c(Cl)c1,i
CCNc1nc(Nc2ccc(Cl)cc2)c2cnn(-c3ccccc3)c2n1,i
CC1CCN(C(=O)c2[nH]cnc2C(=O)NC(C)C)CC1,i
COc1cc2c(cc1C1CC(=O)Nc3cc(O)c(C)cc31)OCCCO2 (stereo not drawn),i
SMILES,FECH block
CCCc1c(C)nc2ncnn2c1Sc1ccc(NC(=O)c2ccco2)cc1,i
CCCc1cc(=O)n2[nH]c(CNc3cc(Cl)ccc3OC)nc2n1,i
O=C(CCN1CCN(S(=O)(=O)N2CCCC2)CC1)Nc1nccs1,i
CCc1cc(Sc2ccc(NC(=O)Nc3ccccc3F)cc2)n2ncnc2n1,i
Cc1cccc(N(Cc2nc3nc(C)cc(C)n3n2)C(=O)c2ccc(C(C)(C)C)cc2)c1,+
Cc1ncsc1CCC(=O)N(Cc1c(C)nn(C)c1C)C1CC1,i
O=C(CSc1cc(N2CCCCC2)ncn1)Nc1ccc2c(c1)OCCO2,i
CCC(CC)n1nc(C)cc1NC(=O)Cc1ccc(S(C)(=O)=O)cc1,i
CSc1nc(NC(C)(C)C)c(C#N)c(-c2ccc(Cl)cc2)n1,i
Cc1ccc(NC(=O)CSc2cc(N3CCCCC3)ncn2)cc1F,i
CCOc1ccc(Nc2nc(NCCC3=CCCCC3)nc3c2cnn3-c2ccccc2)cc1,i
CCc1nc(OCC(=O)NCc2ccccc2Cl)c2c(-c3ccc(F)cc3)noc2n1,i
O=C(O)c1[nH]ncc1CN1CCN(c2nsc3ccccc23)CC1,i
Cc1ccc(Cl)c(CN2CCN(C)C(C(=O)O)C2)c1F (stereo not drawn),i
CC(C)CC(=O)Nc1nc2n(n1)C(c1c(F)cccc1Cl)C=C(c1ccccc1)N2 (stereo not drawn),+
Cc1ccc2cc(-c3noc(CCC(=O)N4CCN(c5ccccc5F)CC4)n3)c(=O)[nH]c2c1,i
CCCc1cc(=O)n2[nH]c(CNc3ccccc3C)nc2n1,+
Cc1ccc(S(=O)(=O)Nc2nc3n(n2)C(c2c(F)cccc2Cl)C=C(c2ccccc2)N3)cc1 (stereo not drawn),+
CCc1cc(C(C)NS(=O)(=O)NCc2ccccc2)on1 (stereo not drawn),i
Cc1cc(C)n2nc(CN(C(=O)c3ccc(F)cc3)c3ccc(Cl)cc3)nc2n1,i
CC(SCc1nc(-c2ccc(F)cc2)no1)C(=O)NCc1ccco1 (stereo not drawn),i
COc1nc(C)cc(C)c1CNC(=O)CC1NC(=O)c2ccccc21 (stereo not drawn),i
Cc1cccc(CN2CCCN(CC(=O)Nc3ccc(F)c(Cl)c3)S2(=O)=O)c1,+
CN(Cc1nc(-c2cccnc2)no1)Cc1ccc(C2CCCO2)s1 (stereo not drawn),i
NS(=O)(=O)c1ccc(CCNC(=O)c2cc(-c3ccc(Cl)cc3)on2)cc1,i
CCC(c1cccs1)n1ccnc1-c1ccc(NC(C)=O)cc1 (stereo not drawn),i
CC(=O)Nc1ccc(S(=O)(=O)NCc2nc3cccnc3n2C)cc1,i
